{"source": "PubChem BioAssay AID697", "about": "(Columbia University Molecular Screening Center, 2007)", "note": "Out of some 96,000 compounds screened, about 100 (0.1%) were called active.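 Rule for the calls: active = activation at 2 µM above a set limit, the mean plus 5 SD (cut at about 37% in these data); inactive = the rest.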 What follows is part of a selection rich in actives, with near analogues and random picks from the rest."}
{"target": "Tyrosine-protein phosphatase non-receptor type 22 (Homo sapiens) (UniProt Q9Y2R2)", "sequence (Q9Y2R2 whole entry, looked up)": "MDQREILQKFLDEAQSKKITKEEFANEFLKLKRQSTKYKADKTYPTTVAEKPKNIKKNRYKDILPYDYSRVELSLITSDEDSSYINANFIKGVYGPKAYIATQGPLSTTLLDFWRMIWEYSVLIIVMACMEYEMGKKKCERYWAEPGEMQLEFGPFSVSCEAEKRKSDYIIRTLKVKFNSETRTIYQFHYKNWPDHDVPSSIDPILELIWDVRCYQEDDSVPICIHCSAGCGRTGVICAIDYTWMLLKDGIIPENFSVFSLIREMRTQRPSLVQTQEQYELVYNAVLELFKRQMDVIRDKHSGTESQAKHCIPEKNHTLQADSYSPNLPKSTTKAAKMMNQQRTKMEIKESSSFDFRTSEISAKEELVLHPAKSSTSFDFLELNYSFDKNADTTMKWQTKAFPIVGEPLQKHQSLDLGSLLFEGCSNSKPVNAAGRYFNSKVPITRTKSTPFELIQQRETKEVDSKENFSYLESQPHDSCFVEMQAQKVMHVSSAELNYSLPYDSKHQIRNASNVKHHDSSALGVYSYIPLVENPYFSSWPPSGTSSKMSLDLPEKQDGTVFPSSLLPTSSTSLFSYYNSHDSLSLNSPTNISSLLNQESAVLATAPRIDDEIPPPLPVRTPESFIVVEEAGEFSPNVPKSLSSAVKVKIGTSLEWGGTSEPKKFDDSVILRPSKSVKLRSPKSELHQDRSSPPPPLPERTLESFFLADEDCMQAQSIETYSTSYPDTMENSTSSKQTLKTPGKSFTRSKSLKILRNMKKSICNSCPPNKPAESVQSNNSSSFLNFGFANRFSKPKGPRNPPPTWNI", "assay": "LYP phosphatase activators, primary screen, biochemical, DiFMUP fluorescence, 2 µM (AID 697)", "conditions": "recombinant LYP, at 2 µM, stronger effect = higher value, 0 = plate median, 100 = signal doubled"}
{"smiles": "NC(=O)C1(N2CCCCC2)CCN(C2CC(=O)N(Cc3ccc(N4CCCC4=O)cc3)C2=O)CC1", "note": "(stereo unspecified)", "activation": "-5.5% (inactive)"}
{"smiles": "COc1ccc(OC(C)C(=O)Nc2cccnc2)cc1", "note": "(stereo unspecified)", "activation": "6.9% (inactive)"}
{"smiles": "CCOC(=O)c1cnc(SCc2nc(N)nc(Nc3ccc(OC)cc3)n2)nc1N", "activation": "0.5% (inactive)"}
{"smiles": "COc1ccc(NC(=O)CC2COc3ccccc3O2)c(OC)c1", "note": "(stereo unspecified)", "activation": "0.8% (inactive)"}
{"smiles": "COc1ccc(NS(=O)(=O)c2ccc(NC(=S)NC(=O)CC(C)C)cc2)cc1", "activation": "4.5% (inactive)"}
{"smiles": "CCOC1CS(=O)(=O)CC1OCC", "note": "(stereo unspecified)", "activation": "6.4% (inactive)"}
{"smiles": "O=C(Nc1ccc(Br)cc1)C1CCC(=O)N1Cc1ccccc1Cl", "note": "(stereo unspecified)", "activation": "-2.1% (inactive)"}
{"smiles": "CSCCC(NS(=O)(=O)c1ccc2c(c1)oc(=O)n2C)C(=O)NC1CCCc2ccccc21", "note": "(stereo unspecified)", "activation": "-8.6% (inactive)"}
{"smiles": "CN(C)c1ccc(/C=C2\\NC(=S)N(Cc3ccccc3)C2=O)cc1", "activation": "-19.7% (inactive)"}
{"smiles": "O=C(CSCc1ccc([N+](=O)[O-])cc1)Nc1cccc(C(=O)Nc2ccccc2C(=O)O)c1", "activation": "1.6% (inactive)"}
{"smiles": "CCn1c(O)c2ccc(C(=O)N=NC(=O)c3cccnc3)cc2c1O", "activation": "0.7% (inactive)"}
{"smiles": "FC(F)(F)c1nc2ccccc2nc1N/N=C/c1ccc(Cl)cc1", "activation": "5.5% (inactive)"}
{"smiles": "Cc1sc(NC(=O)C2C3CCC(O3)C2C(=O)O)c(C(=O)OC(C)C)c1-c1ccc(Cl)cc1", "note": "(stereo unspecified)", "activation": "-4.2% (inactive)"}
{"smiles": "COc1ccc(NC(=O)C2C3C=CC(C3)C2C(=O)NCc2ccccn2)c(OC)c1", "note": "(stereo unspecified)", "activation": "-5% (inactive)"}
{"smiles": "COc1cc(C(=S)N2CCOCC2)cc(OC)c1OC(=O)c1cc([N+](=O)[O-])cc([N+](=O)[O-])c1", "activation": "-4.3% (inactive)"}
{"smiles": "Cc1ccn(C(CC(=O)c2ccc(Br)cc2)C(=O)O)n1", "note": "(stereo unspecified)", "activation": "-7.9% (inactive)"}
{"smiles": "COC(=O)[C@@H](NC(=O)Nc1cc(Cl)ccc1C)C(C)C", "activation": "8.5% (inactive)"}
{"smiles": "COc1ccc(C(=O)Cc2cnn(-c3ccccc3)c2)c(O)c1", "activation": "-3% (inactive)"}
{"smiles": "O=C(CCN1C(=O)c2ccccc2C1=O)Nc1cccc(F)c1", "activation": "7.2% (inactive)"}
{"smiles": "Cn1c(CO)cnc1SCc1ccccc1", "activation": "5.8% (inactive)"}
{"smiles": "COc1ccccc1C(=O)Nc1ccc(NC(=O)c2ccco2)c(C)c1", "activation": "7.2% (inactive)"}
{"smiles": "CC(C)C(=O)NC(=S)Nc1ccccc1F", "activation": "-2.4% (inactive)"}
{"smiles": "CN(C)C(CNC(=O)CCCOc1ccccc1)c1ccco1", "note": "(stereo unspecified)", "activation": "-1% (inactive)"}
{"smiles": "CCOC(=O)N1CCN(Cc2nc(N)nc(Nc3ccc(C)cc3)n2)CC1", "activation": "7.7% (inactive)"}
{"smiles": "C=CCN(C(=O)Nc1ccc2oc(C)nc2c1)c1ccccc1", "activation": "-7.1% (inactive)"}
{"smiles": "CN(C)C(=O)c1cc(Br)ccc1Cl", "activation": "-3.6% (inactive)"}
{"smiles": "O=C(O)CSCc1ccc(C(=O)O)o1", "activation": "-1.8% (inactive)"}
{"smiles": "N#CCSc1nc2ccc(N3CCOCC3)cc2c(=O)n1CCc1ccccc1", "activation": "3.3% (inactive)"}
{"smiles": "CO/N=C/c1ccc(N2CCN(C(=O)c3cccc(Cl)c3)CC2)c([N+](=O)[O-])c1", "activation": "-0.2% (inactive)"}
{"smiles": "CCc1ccc(C(=O)CSc2nnc(C)c(=O)[nH]2)cc1", "activation": "-2.7% (inactive)"}
{"smiles": "CC(=O)NC1=NN(C(C)=O)C(C)(c2ccc(Cl)s2)S1", "note": "(stereo unspecified)", "activation": "5.6% (inactive)"}
{"smiles": "COCCn1c(=S)[nH]c2cc(C(=O)NCCc3ccc(OC)c(OC)c3)ccc2c1=O", "activation": "-10.7% (inactive)"}
{"smiles": "Cc1ccccc1NC(=O)c1cc(S(=O)(=O)N2CCOCC2)cs1", "activation": "38% (active)"}
{"smiles": "FC(F)(F)c1cc(C(F)(F)F)c2ccc(N3CCN(c4ccccc4)CC3)nc2n1", "activation": "2.8% (inactive)"}
{"smiles": "OC(COc1ccc2ccccc2c1)Cn1cncn1", "note": "(stereo unspecified)", "activation": "-5.7% (inactive)"}
{"smiles": "CCn1nccc1C(=O)Nc1ccc(S(=O)(=O)NC23CC4CC(CC(C4)C2)C3)cc1", "activation": "4.2% (inactive)"}
{"smiles": "CCOc1c2ccc(C(=O)NCc3ccc(OC(F)(F)F)cc3)cc2nn1C", "activation": "10% (inactive)"}
{"smiles": "CC1(C)CCc2nc(SCc3ccccc3)c(C#N)cc2C1", "activation": "7.1% (inactive)"}
{"smiles": "COc1ccccc1C(=O)N1CC2(C)CC1CC(C)(C)C2", "note": "(stereo unspecified)", "activation": "-6% (inactive)"}
{"smiles": "CCOC(=O)Cn1c(-c2cccnc2Cl)nc2ccccc21", "activation": "15.2% (inactive)"}
{"smiles": "CC1=NN(/C(=N\\c2nnc(C)s2)Nc2ccccc2)[C@H](c2ccc(C)cc2)S1", "activation": "-6.4% (inactive)"}
{"smiles": "CCN(CC)C(=O)CC1(c2ccccc2OC)CCOC(C(C)C)C1", "note": "(stereo unspecified)", "activation": "4.3% (inactive)"}
{"smiles": "C/C(=N\\NC(=O)c1ccc(C)cc1)C1C(=O)c2ccccc2C1=O", "activation": "-6.7% (inactive)"}
{"smiles": "COCCCNC(=O)C1CC(=O)N(CCc2ccccc2)C1", "note": "(stereo unspecified)", "activation": "3.1% (inactive)"}
{"smiles": "Cc1cc(C)c(S(=O)(=O)N2C=CC(C(F)(F)F)=NCC2)c(C)c1", "activation": "16.2% (inactive)"}
{"smiles": "CCOC(=O)N1CCC(N(CCOC)C(=O)Nc2ccc(C)c(C)c2)CC1", "activation": "-11.9% (inactive)"}
{"smiles": "COC(=O)/C=C/C(=O)NCc1ccco1", "activation": "-5.4% (inactive)"}
{"smiles": "Cc1c(Nc2cc(N3CCCC(C)C3)c3nonc3c2[N+](=O)[O-])c(=O)n(-c2ccccc2)n1C", "note": "(stereo unspecified)", "activation": "3.1% (inactive)"}
{"smiles": "Cc1ccccc1OCc1nnc(SCC(=O)N2c3ccccc3Sc3ccc(Cl)cc32)o1", "activation": "4.7% (inactive)"}
{"smiles": "CCc1ccc(C2C(C#N)=C(N)Oc3n[nH]c(CC(=O)OC)c32)cc1", "note": "(stereo unspecified)", "activation": "5.3% (inactive)"}
{"smiles": "CCCc1nc2ccccc2c(C(=O)OCC(=O)c2ccc3c(c2)NC(=O)CO3)c1CC", "activation": "3.9% (inactive)"}
{"smiles": "COC(=O)c1cccc(N(C(=O)c2ccco2)C(C(=O)NC2CCCC2)c2ccco2)c1", "note": "(stereo unspecified)", "activation": "6.5% (inactive)"}
{"smiles": "COc1ccc(N(CC(=O)N/N=C/c2cccc3c2OCCO3)S(=O)(=O)c2ccc(NC(C)=O)cc2)cc1", "activation": "7.5% (inactive)"}
{"smiles": "CCN(CC)CCNC(=O)CCCCCn1c(=O)[nH]c2cc(C(=O)OC)ccc2c1=O", "activation": "6.8% (inactive)"}
{"smiles": "Cc1ccccc1-n1c(C)cc(/C=C2\\NC(=O)NC2=O)c1C", "activation": "12.1% (inactive)"}
{"smiles": "COC(=O)CSc1nc2c(c(C3CC=CCC3)c1C#N)CCC2", "note": "(stereo unspecified)", "activation": "-5.9% (inactive)"}
{"smiles": "Cc1ccc(S(=O)(=O)/N=C(\\CN2CCOCC2)N2CCOCC2)cc1", "activation": "-1.4% (inactive)"}
{"smiles": "COC(=O)c1ccccc1Sc1c(/C=N/OCc2ccc(Cl)cc2)c(C(F)(F)F)nn1C", "activation": "-3.5% (inactive)"}
{"smiles": "CCN(CC)CCNc1ccc(Cl)cc1[N+](=O)[O-]", "activation": "14% (inactive)"}
{"smiles": "CCOC(=O)C1=C(c2ccccc2)N=C2SCC(=O)N2C1c1ccc(O)c(OC)c1", "note": "(stereo unspecified)", "activation": "6.1% (inactive)"}
{"smiles": "O=C(Cc1ccc2c(c1)CCCC2)Nc1ccccc1Cl", "activation": "5.5% (inactive)"}
{"smiles": "CN(C(=O)CC(NC(=O)c1ccccc1)(c1ccccc1)c1ccccc1)c1ccccc1", "activation": "-4.3% (inactive)"}
{"smiles": "O=C(CN1CCN(c2ccc(Cl)cc2)CC1)N1CCCC1", "activation": "-12% (inactive)"}
{"smiles": "Clc1ccc(-n2nnnc2-c2cnc(-c3ccccn3)nc2-c2cccs2)cc1", "activation": "3.1% (inactive)"}
{"smiles": "O=C(Cn1c(-c2cscn2)nc2ccccc21)Nc1ccc(Cl)cc1", "activation": "3% (inactive)"}
{"smiles": "Cc1ccc(C(=O)Nc2ccccc2C(=O)NC2CCCCC2)cc1S(=O)(=O)N1CCOCC1", "activation": "-0.7% (inactive)"}
{"smiles": "O=C(c1ccccc1)c1cc(-c2ccccn2)c(N2CCOCC2)s1", "activation": "6.1% (inactive)"}
{"smiles": "CC(C)CNC(=O)CC(c1ccccc1)c1c(O)ccc2ccccc12", "note": "(stereo unspecified)", "activation": "-3.2% (inactive)"}
{"smiles": "COC(=O)c1ccccc1NC(=O)Cc1ccccc1OC", "activation": "-0.7% (inactive)"}
{"smiles": "COC(=O)c1cccc(-n2[nH]nnc2=S)c1", "activation": "-1.7% (inactive)"}
{"smiles": "N#Cc1ccsc1NC(=O)CN1CCCCC1", "activation": "5.2% (inactive)"}
{"smiles": "Cc1ccc(-c2nc3ccccc3[nH]2)cc1NC(=O)c1sc2ccccc2c1Cl", "activation": "-22.6% (inactive)"}
{"smiles": "CC1(C)OC(=O)N2CCc3ccccc3C21C", "note": "(stereo unspecified)", "activation": "-7.1% (inactive)"}
{"smiles": "Cc1cc(C)n2nc(C(=O)NC(C)(C)C)nc2n1", "activation": "3.4% (inactive)"}
{"smiles": "O=C(Nc1ccc2c(c1)CCC2)c1cccc(S(=O)(=O)N2CCN(c3ccc(F)cc3)CC2)c1", "activation": "-11.2% (inactive)"}
{"smiles": "CCOc1ccccc1C(=O)NC1CC2CCCC(C1)N2Cc1ccccc1", "note": "(stereo unspecified)", "activation": "-12.3% (inactive)"}
{"smiles": "COc1cccc(N(CC(=O)NCCSc2ccccn2)S(C)(=O)=O)c1", "activation": "-4.5% (inactive)"}
{"smiles": "CC1=CC(=O)C=CC1(C)C(Cl)(Cl)Cl", "note": "(stereo unspecified)", "activation": "3.7% (inactive)"}
{"smiles": "N#C/C(=C/c1ccc(Cl)cc1)NC(=O)c1ccccc1", "activation": "-6.7% (inactive)"}
{"smiles": "COc1ccc(N2CCN(C(=O)CNC(=O)c3ccc(C(C)(C)C)cc3)CC2)cc1", "activation": "-8.3% (inactive)"}
{"smiles": "CCCCN(CC)CCNC(=O)c1[nH]c(C)c(C(C)=O)c1C", "activation": "1.3% (inactive)"}
{"smiles": "CC(C)CC(=O)N1CCC(O)(CS(=O)(=O)Cc2ccccc2)CC1", "activation": "-3.4% (inactive)"}
{"smiles": "Cc1ccc(-n2c(=O)c(C#N)cc3c(=O)n4ccccc4nc32)cc1C", "activation": "5.7% (inactive)"}
{"smiles": "COc1ccc(OC)c(-n2nnnc2SCC(=O)Nc2cc(C)ccc2OC)c1", "activation": "2.6% (inactive)"}
{"smiles": "O=C(Nc1ccc2nc3n(c(=O)c2c1)CCCCC3)c1ccccc1Cl", "activation": "-2.7% (inactive)"}
{"smiles": "Cc1noc(C)c1CSCC(=O)Nc1nc2ccc(Oc3ccccc3)cc2s1", "activation": "1.8% (inactive)"}
{"smiles": "O=C(Nc1ccccc1F)c1cc(S(=O)(=O)N2CCCCC2)cs1", "activation": "-4.2% (inactive)"}
{"smiles": "Cc1cc(-c2cccs2)nc(-n2cccc2)n1", "activation": "3.4% (inactive)"}
{"smiles": "Cc1ccc(C2=CSC3=NS(=O)(=O)CCN23)cc1C", "activation": "-4.4% (inactive)"}
{"smiles": "C=CCNC(=O)c1cc2nc(C3CC3)cc(C(F)F)n2n1", "activation": "-5.5% (inactive)"}
{"smiles": "CC(C)c1cc(C(=O)O)n[nH]1", "activation": "1.7% (inactive)"}
{"smiles": "CS(=O)(=O)N(Cc1ccc(Cl)cc1)c1ccc(C(=O)NCCSCc2ccco2)cc1", "activation": "10.1% (inactive)"}
{"smiles": "CC(C)C(=O)Nc1cccc(NC(=S)NC(=O)C(c2ccccc2)c2ccccc2)c1", "activation": "-14% (inactive)"}
{"smiles": "O=C(NCCCn1ccnc1)Nc1ccc(Cl)cc1Cl", "activation": "0.8% (inactive)"}
{"smiles": "Cc1nn(Cc2ccc(F)cc2)c(C)c1NC(=O)c1noc2c1CCc1ccccc1-2", "activation": "7.1% (inactive)"}
{"smiles": "COc1cc(/C=C2/C(=O)ON=C2C)ccc1OCc1ccccc1F", "activation": "6.2% (inactive)"}
